# Assay results reported in PubChem BioAssay.
# Tests used:
# [1] = test system: Human papillomavirus type 1a protein E7 (residues 44-93); assay: HPV1a E7 fragment binders on microarrays, primary screen, biochemical, small-molecule microarray, residues 44-93, 635 nm fluorescence (AID 1108); settings: small-molecule microarray binding, fluorescence 635 nm; higher = more signal;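 further: E7 fragment applied at 1 µg/mL in TBST for 1 h at 4 C; score combines spot fluorescence with its signal to noise ratio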
# [2] = modulators of HCV replicon luciferase signal, primary screen, HCV replication inhibitor project, Huh7 cells, luciferase reporter (AID 1109); settings: 48 h, higher = more signal;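 further: huh7 hepatoma cells harbouring a luciferase neomycin HCV replicon reporter; luciferase luminescence as measure of HCV replicon replication; test concentration not given here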
# [3] = target: Left-right determination factor 2 (Homo sapiens) (UniProt O00292); assay: LEFTY2 binders on small-molecule microarrays, primary screen, biochemical, small-molecule microarray, 635 nm fluorescence scan (AID 1110); settings: LEFTY2 binding, higher = more signal
# [4] = target: Calmodulin-1 (Homo sapiens) (UniProt P0DP23); assay: CALM1 binders on microarrays, EGTA buffer, profiling panel, biochemical, small-molecule microarray, Cy5-labelled CALM1 (AID 1111); settings: Cy5-CALM1 binding fluorescence, higher = more signal;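 further: labelled calmodulin applied in Tris saline Tween buffer holding calcium plus EGTA and DTT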
# [5] = target: Calmodulin-1 (Homo sapiens) (UniProt P0DP23); assay: calcium-bound CALM1 binders on microarrays, profiling panel, artefact control for SMM control-protein annotation, biochemical, small-molecule microarray, Cy5-labelled CALM1, plus calcium (AID 1112); settings: Cy5-CALM1 binding fluorescence, higher = more signal;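 further: score merges spot fluorescence with signal to noise from triplicate slides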
# [6] = small-molecule microarray binders of probe aWnt5a, primary screen, biochemical, biotinylated probe, 635/667 nm fluorescence (AID 1113); settings: higher = more signal;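 further: score merges 667 nm fluorescence intensity with signal-to-noise per printed feature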
# [7] = small-molecule microarray binders of probe aShh, primary screen, biochemical, biotinylated probe, 635/667 nm fluorescence (AID 1114); settings: higher = more signal;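 further: probe is biotin-labelled aShh protein from a stem cell growth factor screen; measures binding of labelled protein to compounds printed on the slide; score merges feature fluorescence at 667 nm with signal-to-noise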
# [8] = small-molecule microarray binders of probe aNog, primary screen, biochemical, biotinylated probe, 635/667 nm fluorescence (AID 1115); settings: higher = more signal;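 further: probe is biotinylated aNog protein used at 0.15 µg/mL for 1 h at 4 C; z-score combines 667 nm fluorescence of each spot with its signal to noise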
# [9] = target: Torsin-1A-interacting protein 1 (Homo sapiens) (UniProt Q5JTV8); assay: LAP1 binders from COS7 cell lysate, primary screen, small-molecule microarray, 635/667 nm fluorescence (AID 1116); settings: COS7-hLAP1 lysate binding, 635 nm fluorescence, higher = more signal
# [10] = target: Alpha-bungarotoxin (Bungarus multicinctus) (UniProt P60615); assay: alpha-bungarotoxin binders on microarray, profiling panel, artefact control for SMM control protein annotation, biochemical, small-molecule microarray, Alexa647 label, 635/667 nm fluorescence (AID 1117); settings: alpha-BTX-A647 binding fluorescence, higher = more signal
# Chain of Alpha-bungarotoxin (Bungarus multicinctus) (P60615 whole entry, looked up): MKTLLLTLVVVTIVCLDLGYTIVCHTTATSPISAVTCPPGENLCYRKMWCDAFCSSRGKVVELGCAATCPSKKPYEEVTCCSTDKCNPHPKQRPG
# Chain of Torsin-1A-interacting protein 1 (Homo sapiens) (Q5JTV8 whole entry, looked up): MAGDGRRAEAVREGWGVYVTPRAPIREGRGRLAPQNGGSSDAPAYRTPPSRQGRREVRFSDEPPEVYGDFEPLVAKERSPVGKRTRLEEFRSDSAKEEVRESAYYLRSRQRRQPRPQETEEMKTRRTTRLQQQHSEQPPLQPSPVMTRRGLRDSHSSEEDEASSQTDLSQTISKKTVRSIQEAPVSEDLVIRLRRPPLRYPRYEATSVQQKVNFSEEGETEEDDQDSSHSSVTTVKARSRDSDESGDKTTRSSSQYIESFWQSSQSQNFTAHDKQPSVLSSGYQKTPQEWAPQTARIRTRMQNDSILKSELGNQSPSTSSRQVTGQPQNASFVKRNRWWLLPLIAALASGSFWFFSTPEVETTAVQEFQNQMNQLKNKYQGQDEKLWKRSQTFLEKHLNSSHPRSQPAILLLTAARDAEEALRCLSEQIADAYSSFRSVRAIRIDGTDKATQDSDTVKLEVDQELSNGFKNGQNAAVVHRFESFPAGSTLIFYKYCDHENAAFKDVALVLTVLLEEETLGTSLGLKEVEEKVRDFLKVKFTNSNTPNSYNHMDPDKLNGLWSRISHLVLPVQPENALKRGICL
# Chain of Left-right determination factor 2 (Homo sapiens) (O00292 whole entry, looked up): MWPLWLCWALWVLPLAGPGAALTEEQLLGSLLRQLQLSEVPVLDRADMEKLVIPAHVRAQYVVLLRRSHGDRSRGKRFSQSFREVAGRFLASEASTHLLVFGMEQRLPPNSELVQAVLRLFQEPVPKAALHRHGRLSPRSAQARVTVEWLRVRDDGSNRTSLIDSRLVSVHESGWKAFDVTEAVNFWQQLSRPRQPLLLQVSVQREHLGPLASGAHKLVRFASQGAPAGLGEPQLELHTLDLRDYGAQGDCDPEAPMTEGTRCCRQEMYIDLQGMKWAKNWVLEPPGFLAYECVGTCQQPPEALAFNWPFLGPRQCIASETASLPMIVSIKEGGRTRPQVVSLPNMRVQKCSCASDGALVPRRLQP
SMILES,composite z-score [1],z-score [2],composite z-score [3],composite z-score [4],composite z-score [5],composite z-score [6],composite z-score [7],composite z-score [8],composite z-score [9],composite z-score [10]
CC(C)C(O)C1C=CC2C(=O)N(c3ccccc3)C(=O)C2N1Nc1ccc([N+](=O)[O-])cc1 (stereo not given),1.2,0.285,-0.217,0.594,0.308,0.261,0.0358,0.202,1.34,0.801
CC#CC(=O)Oc1ccccc1C=CC(=O)OCC,0.793,-2.16,0.136,0.0515,-0.27,-0.096,-0.0709,-0.256,0.045,0.115
CN(C)CCCC[C@@H]1NC(=O)[C@@H]2C[C@H](C(=O)NCCCCCCN)[C@H](c3cccc(OCCO)c3)N2C1=O,1.29,0.484,0.45,1.23,0.827,-0.0455,0.876,1.13,2.88,2.63
CN1C(=O)C2C=CC(C(O)C#Cc3ccccc3)N(N3CCCCC3)C2C1=O (stereo not given),-1.16,-0.451,0.414,1.19,0.657,0.234,0.668,0.564,0.494,1.04
CCCC[C@@H]1C[C@H]1[C@@H](NC(=O)c1ccccc1)c1ccc(C(=O)OC)cc1,-0.541,-1.15,-1.9,0.155,0.685,-0.0236,-0.0849,-1.02,-0.679,-0.0885
C=C(CCCC)/C(=C/C[C@H](OC(C)=O)c1ccccc1OCCO)c1cc(C(=O)OC)ccc1OC,0.0187,-2.06,-0.264,-0.621,-0.803,-0.12,0.0048,-0.0184,0.233,0.439
COC(=O)[C@@]1(Cc2ccc(OC)cc2)[C@H]2c3cc(C(=O)N(C)C)n(Cc4ccccn4)c3C[C@H]2CN1C(=O)c1ccccc1,-0.0851,-0.741,-0.479,2.86,1.41,0.0859,0.645,1.86,3.05,1.13
[N-]=[N+]=NCc1ccccc1[C@@H]1OC(c2ccc(OCCCO)cc2)=N[C@]1(Cc1ccccc1)C(=O)NCC(O)CO (stereo not given in full),-0.0042,-1.16,-0.559,0.168,0.305,0.262,0.559,1.99,1.95,2.68
COC(=O)[C@@]1(Cc2ccc(F)cc2)[C@H]2c3cc(C(=O)N(C)C)n(Cc4ccc(Cl)c(C(F)(F)F)c4)c3C[C@H]2CN1C(=O)c1ccccc1,0.199,-2.11,-0.401,2.75,1.63,-0.101,-0.0578,-0.222,2.41,2.36
COc1cc(Br)cc(C(O)C2C=CC3C(=O)N(C)C(=O)C3N2N2CCCCC2)c1OC (stereo not given),0.207,-0.0024,-1.31,-0.104,0.315,-0.0735,0.304,0.69,1.09,-0.251
COC(=O)[C@H](Cc1ccccc1)N1CC2=C[C@@H](C3CC3)n3c(=O)n(C)c(=O)n3[C@H]2[C@@H]1[C@@H](O)Cc1ccccc1,1.35,-1.08,0.41,-0.319,0.0057,-0.0718,-0.0035,0.0121,0.685,-0.0518
C=CCC(OC(C)=O)[C@@H]1[C@@H](N(Cc2cc3ccccc3o2)C(=O)c2cccc3ccccc23)c2cc(OCCCO)ccc2N1C(=O)c1ccc(-c2ccccc2)cc1 (stereo not given in full),-0.0367,0.0372,-0.126,0.132,0.908,0.0368,-0.0553,-0.219,0.235,0.359
NC(=O)NCC#Cc1ccc2c(c1)[C@]1(C(=O)N2)[C@H](c2ccc(O)cc2)N2[C@H](c3ccccc3)[C@H](c3ccccc3)OC(=O)[C@H]2[C@@H]1C(=O)O,-0.0303,-0.708,-1.09,0.342,0.521,-0.185,-0.42,-0.0683,-0.354,-0.27
COC(=O)C(CC#Cc1ccc2c(c1)[C@]1(C(=O)N2)[C@H](C(=O)Nc2nc3ccccc3s2)[C@H]2C(=O)O[C@H](c3ccccc3)[C@H](c3ccccc3)N2[C@@H]1c1ccc(O)cc1)C(=O)OC,1.45,-0.801,0.829,0.728,0.255,0.027,-0.0977,0.406,1.89,0.982
COC(=O)[C@@]1(Cc2ccc(F)cc2)[C@H]2c3cc(C(=O)N4CCCC4)n(CCCNc4ncc(C(F)(F)F)cc4Cl)c3C[C@H]2CN1C(=O)c1ccccc1,1.39,-1.48,-0.386,1.59,0.868,-0.0107,0.831,1.37,0.679,0.493
CN1C=C(C(=O)OCCS(C)(=O)=O)C(C(=O)OCCS(C)(=O)=O)=CC(c2ccc(CO)cc2)=CC1C1CC1 (stereo not given),-0.0095,-0.595,0.328,0.405,-0.306,-0.105,-0.0681,0.366,1.83,0.274
CO[C@H]1O[C@H](CO)[C@@H](OC(=O)Nc2ccc(Oc3ccccc3)cc2)[C@H](OC(=O)Nc2ccc3c(c2)OCO3)[C@H]1OC(=O)Nc1ccc2c(c1)OCO2,1.3,-0.289,0.467,1.96,-0.207,0.105,-0.183,0.414,1.62,2.13
